Molecules are shown by their SMILES. Where “and” joins values, the source holds several entries; their conditions need not be identical. Equal entries are not always repeated. About 520 (0.25%) of roughly 210,000 compounds were called active. No stated cut-off is given here; in the data, active means inhibition above about 50%; inactive means the rest. The list comes from a sample in which actives are over-represented; it also holds similar structures and randomly drawn compounds. Some compounds were tested as several samples or in several runs, with calls that do not always agree.

The test system of the assay is Plasmodium falciparum apicoplast DNA polymerase (apPOL). The assay is described as follows: Pf-apPOL inhibitors, biochemical, fluorescence (AID 1794808). The conditions noted are these: Recombinant Pf-apPOL, molecular beacon fluorescence, 1.5 h; at 10 µM; stronger effect = higher value.
Turning to `COc1ccc(C2C=C(Nc3ccccc3)C(=O)N2c2ccccc2)c(OC)c1` (centres undefined), the inhibition (in general, the relative decrease from the control value, in per cent) is 65.6% (active).

In the case of `O=C(c1ccccc1)c1ccc(OCCNC(=O)c2ccccc2Br)cc1`, the inhibition is -3.3% (inactive).

For the molecule `COc1ccccc1OCCNC(=O)CSc1ccc(C(F)(F)F)cc1[N+](=O)[O-]`, the inhibition was -0.4% (inactive).

As for `Cc1cc(C)c(S(=O)(=O)N2CCC(c3noc(-c4ccc(F)cc4)n3)CC2)c(C)c1`, the inhibition was -5.5% (inactive).

Consider `CC(C)(C)C(=O)Oc1ccc(C=Cc2ccccn2)cc1`, for which the inhibition was -22% (inactive).

For `CCN(Cc1cc(-c2ccc(C)cc2C)on1)C(=O)c1cccs1`, the inhibition was 3.3% (inactive).

As to `CCOC(=O)N1CCc2nn(CC(=O)NC(C)CCc3ccccc3)c(=O)cc2C1` (centres undefined), the inhibition was -4.2% (inactive).

Turning to `COc1ccc(CCNC(=O)C2CC(=O)N(c3ccc(F)c(Cl)c3)C2)cc1OC` (centres undefined), the inhibition was 4.9% (inactive).

As to `Cc1ccc2nc3c(nc2c1)C(=O)c1ccccc1C3=O`, the inhibition is -3.7% (inactive).

With `O=C(Nc1ccc(Cl)cc1[N+](=O)[O-])c1ccc(Cl)cc1`, the inhibition is -0.2% (inactive).

Consider `O=Cc1ccc(OCc2ccc(I)cc2)cc1`, for which the inhibition was -6.6% (inactive).

Take `O=C(C=Cc1ccco1)NCC1COC2(CCCCC2)O1` (centres undefined): the inhibition is -8.3% (inactive).

On to `O=C1CN(C(=O)c2c(F)cccc2F)C(c2ccccc2)c2cc(F)ccc2N1` (centres undefined), for which the inhibition is -3.5% (inactive).

As for `CC(=O)N1CCc2ccccc2C1C(=O)NCc1ccc(C)cc1` (centres undefined), the inhibition is -0.9% (inactive).

Turning to `COc1cc(NC(=O)c2cccc([N+](=O)[O-])c2)c(OC)cc1NC(=O)c1ccccc1`, the inhibition is -2.7% (inactive).

For `c1ccc2[nH]c(CSc3nc4ccccc4[nH]3)nc2c1`, the inhibition was 86% (active) and -1.3% (inactive).

Take `COc1ccc(NC(=O)CSc2nc3c(cnn3-c3ccc(C)cc3)c(=O)[nH]2)c(OC)c1`: the inhibition is 3.2% (inactive).

Turning to `COc1cccc(NC(=O)c2cncc(-c3ccc(F)cc3)c2)c1`, the inhibition was 1.8% (inactive).

For `CC(C=CC=C(C)C(=O)OC1OC(COC2OC(CO)C(O)C(O)C2O)C(O)C(O)C1O)=CC=CC=C(C)C=CC=C(C)C(=O)OC1OC(COC2OC(CO)C(O)C(O)C2O)C(O)C(O)C1O` (centres undefined), the inhibition was -1.1% (inactive).

As to `COC(=O)c1cc(Nc2cc(F)ccc2F)c2ccccc2n1`, the inhibition was -1.7% (inactive).

For `Cc1cc(C)nc(NC(=O)c2ccc([N+](=O)[O-])cc2Cl)c1`, the inhibition is 5.5% (inactive).

For the molecule `Cc1ccc(S(=O)(=O)NC(=O)NCCSCc2ccco2)cc1`, the inhibition is 25.5% (inactive) and 3.2% (inactive).

Take `O=C(CSc1nnc(SCC(=O)NCCSCc2ccco2)s1)NCCSCc1ccco1`: the inhibition was 91.9% (active).

`COc1ccc(NCN2C(=O)c3cc(Cl)c(Cl)cc3C2=O)cc1`: the inhibition is 7.8% (inactive).

Consider `COc1ccc(Cl)cc1NC(=O)CN(c1ccccc1)S(=O)(=O)c1ccccc1[N+](=O)[O-]`, for which the inhibition was -6.5% (inactive).

On to `O=C(CCCc1ccccc1)Nc1cccc(Cl)c1`, for which the inhibition was -10.9% (inactive).

As to `COc1ccc(CCNC(=O)CSc2ccc(-n3cccn3)nn2)cc1OC`, the inhibition is -3.3% (inactive).

`COc1ccc(C(O)=C2C(=O)C(=O)N(CCN3CCOCC3)C2c2ccccc2F)cc1OC` (centres undefined): the inhibition is -2.5% (inactive).

Regarding `Cc1ccc(F)c(NC(=O)CCc2ccccc2)c1`, the inhibition is -10.7% (inactive).

For `O=C(c1ccoc1)N1CCCCC1CCN1CCOCC1` (centres undefined), the inhibition is -2% (inactive).

Take `CCN(CC)CCCNC(=O)C1CCN(S(=O)(=O)N2CCC3(CC2)OCCO3)CC1`: the inhibition is -18.9% (inactive).

As to `O=C(NCC1CN(c2ccc3c(c2)OCO3)C(=O)O1)c1ccco1` (centres undefined), the inhibition is -9.6% (inactive).

In the case of `O=C(CCc1ccccc1)NCC1COC2(CCCCC2)O1` (centres undefined), the inhibition was 90.3% (active).

In the case of `Cc1cc(Cl)ccc1NC(=O)CCc1ccccc1`, the inhibition is 52.8% (active).

`Cc1ccc(C2CC(c3ccccc3)Nc3nnnn32)cc1` (centres undefined): the inhibition was -7% (inactive).

Consider `CC(C)N1CCN(C(=O)c2csc(N3CCN(c4ccccc4)CC3)n2)CC1`, for which the inhibition was -6.1% (inactive).

With `CCN1C2=C(C(=O)CCC2)C(c2cc(Br)c(O)c(OC)c2)C2=C1CCCC2=O`, the inhibition was 1.1% (inactive).

`Cc1cccc(NC(=O)CC2SC(=Nc3ccccc3)NC2=O)c1` (centres undefined): the inhibition was 2.1% (inactive).

`O=C(COc1ccc(F)cc1)Nc1nnc(C2CC(=O)N(c3ccccc3)C2)o1` (centres undefined): the inhibition is 4.1% (inactive).

As to `COc1ccc(C(=O)N2CCN(c3nc(C(C)C)c4c(c3C#N)CC(C)(C)OC4)CC2)cc1`, the inhibition was -3.4% (inactive).

For `COc1ccc(-c2c3c(=O)n(C)c(=O)n(C)c3cn2-c2ccc(Br)cc2)cc1`, the inhibition was 73.4% (active).

In the case of `CCOc1ccc(-c2cc3n(n2)CCCN(C(=O)c2ccccn2)C3)cc1`, the inhibition is -2.1% (inactive).

In the case of `Cc1ccc2c(c1)C(=O)CC(c1cc(Br)cc3c1OCOC3)O2` (centres undefined), the inhibition was -13.6% (inactive).

Take `CC1=C(C(=O)Nc2ccc(Cl)cc2)C(c2ccc(Cl)cc2Cl)n2ncnc2N1` (centres undefined): the inhibition was 6% (inactive).

Regarding `CC1CCCCC1NS(=O)(=O)c1cc(C(=O)Nc2ccc(F)c(F)c2)ccc1F` (centres undefined), the inhibition is 37.3% (inactive).

Take `Cc1c(Cl)ccc(NC(=O)C2CCCN2S(=O)(=O)c2ccccc2)c1Cl` (centres undefined): the inhibition is -7.1% (inactive).

For `Cc1ccc2c(c1)N(Cc1nc(-c3ccc(C)c(C)c3)no1)C(=O)CO2`, the inhibition was -2.1% (inactive).

Regarding `Nc1ccc2nc(SCC(=O)NC3CC3)sc2c1`, the inhibition is 6.4% (inactive).

On to `O=C(Nc1cccs1)N1CCN(C(=O)C2CCCO2)CC1` (centres undefined), for which the inhibition is 0.6% (inactive).

Take `O=C1CCCC2=C1C(c1ccccn1)C1=C(CCCC1=O)O2`: the inhibition is -0.8% (inactive).

As for `CCOc1cc(C2C3=C(CCCC3=O)N(CC)C3=C2C(=O)CCC3)cc(Cl)c1O`, the inhibition was 65.7% (active).

With `O=C(CSc1nnc(NC(=O)c2ccc(Cl)c(Cl)c2)s1)NCc1ccco1`, the inhibition is 0.7% (inactive).

On to `CCN(CC)S(=O)(=O)c1ccc(Cl)c(C(=O)O)c1`, for which the inhibition is -5% (inactive).

`O=C(NC1CC1)c1cccc(OCC2CCCN(C(=O)C3CCCCC3)C2)c1` (centres undefined): the inhibition is -3.3% (inactive).

As to `O=Cc1ccc(OCc2cccc(F)c2)c(Cl)c1`, the inhibition was 1.2% (inactive).

For the molecule `CCOc1nn(-c2nc(-c3ccccc3)cc(C(F)(F)F)n2)cc1[N+](=O)[O-]`, the inhibition is 1.6% (inactive).

As for `CCCOc1ccc(S(=O)(=O)NCC2CCN(S(=O)(=O)C3CC3)CC2)cc1C`, the inhibition was -5.5% (inactive).

For `CCN1CCCC1CNC(=O)c1cn(C)c(=O)c2cc(OC)c(OC)cc12` (centres undefined), the inhibition is 4.5% (inactive).

Consider `O=C(CCCn1cccc1)Nc1nc(-c2ccco2)cs1`, for which the inhibition is 0.6% (inactive).

`CC(C)(C)c1ccc(CC(=O)c2ccc(O)cc2O)cc1`: the inhibition was -3.9% (inactive).

For the molecule `Cc1cc(C)n(-c2ccc(C(=O)NC3CCCC3)cn2)n1`, the inhibition is 2% (inactive).

Turning to `COCCNC(=O)NCCCc1ccc(N(C)C)cc1`, the inhibition was -1.5% (inactive).

As for `COc1ccc(CNC(=O)c2cncc(OC)c2)cc1`, the inhibition was 0.2% (inactive).

Consider `O=C(NC1CCCC1)c1ccc(-n2nc(N3CCCC3)ccc2=O)cc1`, for which the inhibition is 4.7% (inactive).

Take `Cc1cc(C)nc(Nc2nc(CC(=O)Nc3nc(-c4ccco4)cs3)cs2)n1`: the inhibition was 69.6% (active).

For the molecule `COc1ccc(C=C2Oc3c(ccc(O)c3CN3CCCCCC3)C2=O)cc1OC`, the inhibition was -19.5% (inactive).

For the molecule `O=C(C1CCCN(c2nnc3ccc(Cl)cn23)C1)N1CCN(C2CCCCC2)CC1` (centres undefined), the inhibition was -2.9% (inactive).

With `O=C(Nc1ccccc1[N+](=O)[O-])c1[nH]ncc1[N+](=O)[O-]`, the inhibition is -24.6% (inactive).

Turning to `COc1ccc(-c2cc(=O)n(CCNC(=O)Cn3cnc4ccccc4c3=O)cn2)cc1`, the inhibition is -6.7% (inactive).

On to `COc1cc(OC)c(N2C(=O)NC3CC2(C)Oc2ccccc23)cc1Cl` (centres undefined), for which the inhibition was -6.1% (inactive).

On to `Cc1ccc(-n2c(O)c(C=Nc3cc(Cl)ccc3O)c(=O)[nH]c2=O)cc1`, for which the inhibition was -0.1% (inactive).

With `CC(=O)Nc1ccc(-c2ccc(NC(C)=O)c(Cl)c2)cc1Cl`, the inhibition was 6.6% (inactive).

Turning to `C=CCNC(=O)CCSc1ccc(Cl)cc1`, the inhibition is 0.6% (inactive).

Regarding `COc1ccc(CC2(C)OC(c3ccc(C(C)(C)C)cc3)=NN2C(C)=O)cc1` (centres undefined), the inhibition is 5.3% (inactive).

On to `COc1cccc(-c2cc3n(n2)CCCN(C(=O)Cc2ccsc2)C3)c1`, for which the inhibition is -7.6% (inactive).

In the case of `CC(C)c1nnc(NC(=O)CCCOc2ccc(Cl)cc2)s1`, the inhibition is 4.4% (inactive).

With `CCc1ccc(OCC(=O)Nc2cc(OC)c(Cl)cc2OC)cc1`, the inhibition is -9.2% (inactive).

In the case of `CCC(CC)C(=O)N1CCN(c2ccc([N+](=O)[O-])cc2)CC1`, the inhibition is -4.2% (inactive).

With `COc1ccc(CCNC(=O)C2c3ccccc3C(=O)N2Cc2ccc(C)cc2)cc1OC` (centres undefined), the inhibition was -9.1% (inactive).

Take `CCCCOc1ccccc1/C=c1\sc2ncnn2c1=O`: the inhibition is 10.1% (inactive).

Turning to `COc1cc(Cl)c(NC(=O)C2CCCN(c3nccc(C)n3)C2)c(OC)c1` (centres undefined), the inhibition was 2.3% (inactive).

Consider `O=C(CSc1ccc(C(F)(F)F)cc1[N+](=O)[O-])NCCOc1ccccc1`, for which the inhibition was 57.6% (active).

Take `COc1ccc(NS(=O)(=O)c2c(C)cc(C)cc2C)c([N+](=O)[O-])c1`: the inhibition is -4% (inactive).

As to `Cc1nc(-c2ccccc2F)sc1C(=O)N1CCCC1`, the inhibition was -7.4% (inactive).

For the molecule `CC(C)CC1=NN(C(=O)c2cccc(Cl)c2)C(O)(C(F)(F)F)C1` (centres undefined), the inhibition is 2% (inactive).

In the case of `N#CC(C#N)=C1SCN(c2cccc(Cl)c2)CS1`, the inhibition is 66.2% (active).

On to `O=C(NCC1COC2(CCCC2)O1)c1ccccc1[N+](=O)[O-]` (centres undefined), for which the inhibition was -1.9% (inactive).

For `O=C(c1cccc(-n2cnnn2)c1)N1CCN(c2ccc(-c3cccs3)nn2)CC1`, the inhibition was -10.3% (inactive).

As for `CC1(C(=O)O)NC(c2cc(Cl)ccc2O)C2C(=O)N(c3ccc(Cl)cc3)C(=O)C21` (centres undefined), the inhibition is -9.1% (inactive).

Turning to `CCN1C2=C(C(=O)CC(C)(C)C2)C(c2cc(Cl)c(O)c(OC)c2)C2=C1CC(C)(C)CC2=O`, the inhibition was 6.7% (inactive).

As for `COc1cc(OC)c(OC)cc1CN1CCCC1c1cc(C)on1` (centres undefined), the inhibition is 3.3% (inactive).

As to `Cc1nc(C(=O)NCc2ccc(C(F)(F)F)cc2)c(C)o1`, the inhibition was -4.9% (inactive).

In the case of `CCC1CCCCN1C(=O)CSc1nc2c(c(=O)n1C)SC(C)C2` (centres undefined), the inhibition was -6.3% (inactive).

For the molecule `COc1cccc(/C=c2\sc3nc(=O)c(C)nn3c2=O)c1`, the inhibition is 1.4% (inactive).

The values above are taken from PubChem BioAssay AID1794808 (University of Kansas High Throughput Screening Laboratory, 2022).
